The values below come from PubChem BioAssay.

SMILES strings stand for the structures. Calls of active or inactive are those of the source.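 The calls were made as follows, unless noted: active = inhibition at or above 50% at 10 µM; inactive = inhibition below 50%.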

Test [1] can be described thus: inhibitors of TNFa-induced NFkB p65 translocation, primary screen, imaging, HUVEC, MLSMR starter and 10KST1 sets (AID 438;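 active = inhibition above 20% together with a positive visual image hit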;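 also: compound added about 3h40 before a 20 min TNFalpha stimulation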;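 as to inhibition: signal is the nuclear over cytoplasmic p65 intensity ratio per well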). The conditions noted are these: HUVEC TNFa-induced p65 nuclear translocation; cell count: measured here: nuclei count (cytotoxicity indicator), at 2.08 µM; inhibition: at 2 µM, stronger effect = higher value, 0% TNFa-plus-vehicle, 100% no-TNFa wells.
Test [2] is described as follows: inhibitors of mutant huntingtin aggregation, primary screen, imaging, exon1htt(103Q)mCFP cells, high-content imaging (AID 483;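 active = visual image review flags a hit and inhibition of aggregation exceeds 20%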;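 also: compound exposure lasted 3 days before fixation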;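 as to nuclei count: percent of the per-plate median nuclei count of sample wells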). The settings on record: exon1htt(103Q)mCFP cell line, aggregate imaging, at 2 µM; inhibition of aggregation: stronger effect = higher value; nuclei count: measured here: cell count, toxicity.
Test [3] can be described thus: inhibitors of E-selectin induction by TNFa, primary screen, imaging, HUVEC, immunofluorescence, MLSMR starter and 10KST1 sets (AID 487;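 active = visually confirmed hit in the image check and inhibition above 20%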;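 as to inhibition: signal is fraction of cell area covered by stained E-selectin grains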;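 as to nuclei count: 100% = median nuclei count of all wells on the same plate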). The conditions noted are these: HUVEC TNFalpha-induced E-selectin immunofluorescence imaging, at 2 µM; inhibition: stronger effect = higher value; nuclei count: measured here: cell number, toxicity.
The target in test [4] is Voltage-gated potassium channel subunit beta-2 (Rattus norvegicus) (UniProt P62483). Kind of test: KvBeta enzyme negative modulators, primary screen, biochemical, NADPH fluorescence (AID 622;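 active = fluorescence slope higher than the sample average by over 3 SD, cut at about -0.22 in these data, passing the limit was not always enough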;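 also: slope of raw intensity against log time taken from 70 to 1610 s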). The settings on record: recombinant KvBeta, 4-cyanobenzaldehyde reduction, at 10 µM, stronger effect = higher value.
Sequence of Voltage-gated potassium channel subunit beta-2 (Rattus norvegicus) (P62483 whole entry, looked up): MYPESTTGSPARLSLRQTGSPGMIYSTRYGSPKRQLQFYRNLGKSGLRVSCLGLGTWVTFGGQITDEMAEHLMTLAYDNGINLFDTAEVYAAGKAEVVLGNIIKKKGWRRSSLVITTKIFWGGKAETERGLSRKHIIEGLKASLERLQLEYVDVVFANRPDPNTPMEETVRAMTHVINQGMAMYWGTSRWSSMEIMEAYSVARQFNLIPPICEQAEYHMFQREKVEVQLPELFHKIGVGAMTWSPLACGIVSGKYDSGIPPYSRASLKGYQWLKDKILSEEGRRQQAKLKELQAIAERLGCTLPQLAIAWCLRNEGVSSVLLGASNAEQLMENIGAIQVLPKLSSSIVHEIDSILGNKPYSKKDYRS
Test [5] shares this target. In words: KvBeta positive modulators, primary screen, biochemical, NADPH fluorescence (AID 623;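 active = NADPH fluorescence slope more negative than the mean of all samples by about 3 SD, 99.7% confidence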;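 also: fluorescence intensity change per second fitted from 20 to 320 s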). The settings on record: Recombinant KvBeta, NADPH fluorescence decrease slope, 10 min; at 10 µM; stronger effect = lower value.
Test [6] has as its target Alpha-2C adrenergic receptor (Homo sapiens) (UniProt P18825). Kind of test: modulators of alpha2C/GIRK thallium flux, primary screen, cell-based, HEK293 alpha2C/GIRK1/2 (AID 624;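 active = fluorescence slope after compound addition differing from the mean of all screened samples at 99.7% confidence, in either direction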;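 also: slope of fluorescence ratio to pre-addition baseline per second over 15 to 24 s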). The settings on record: thallium flux BTC fluorescence, at 10 µM, actives lie on both sides.
Test [7] is described as follows: inhibitors of Sendai virus-induced IRF3 signaling, primary screen, TLR/RLR signaling modifier project, cell-based, Sendai virus stimulus, luciferase, 10K MLSCN set (AID 602276).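 Also: firefly luciferase from ISG56 promoter only with Renilla not read in this screen; 0% = Sendai virus plus DMSO and 100% = medium plus DMSO without virus.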 The conditions noted are these: HEK293 RL24 IRF3 luciferase reporter, at 10 µM, stronger effect = higher value. For orientation: Reporter assays use an easily measured gene product as a stand-in for the process of interest.

A short description of test [8]: inhibitors of poly I:C-induced TLR3 signaling, primary screen, cell-based, poly I:C stimulus, luciferase, 10K MLSCN set (AID 602277;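 active = inhibition of the reporter signal at or above 50%; inactive = inhibition below 50%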). The settings on record: HEK293-TLR3 RL24 IRF3 luciferase reporter, at 10 µM, stronger effect = higher value.

For orientation: inhibition means the drop in the measured response relative to a control, in per cent.

Sequence of Alpha-2C adrenergic receptor (Homo sapiens) (P18825 whole entry, looked up): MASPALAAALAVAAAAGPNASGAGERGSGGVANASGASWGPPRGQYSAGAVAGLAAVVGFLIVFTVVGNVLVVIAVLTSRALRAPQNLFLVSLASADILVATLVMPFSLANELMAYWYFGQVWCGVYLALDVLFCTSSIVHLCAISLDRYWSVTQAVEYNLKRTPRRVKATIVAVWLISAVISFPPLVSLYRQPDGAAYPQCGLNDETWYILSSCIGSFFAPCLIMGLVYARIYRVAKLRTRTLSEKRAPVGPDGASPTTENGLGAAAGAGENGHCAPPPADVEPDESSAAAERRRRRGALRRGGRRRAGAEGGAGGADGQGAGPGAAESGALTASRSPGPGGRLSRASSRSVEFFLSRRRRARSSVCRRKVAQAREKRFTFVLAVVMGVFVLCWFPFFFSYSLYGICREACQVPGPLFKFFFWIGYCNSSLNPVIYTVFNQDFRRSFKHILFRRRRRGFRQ

Consider `CCOC(=O)CSc1nc2cccnc2n1-c1ccc(F)cc1`, for which, in test [1], the cell count stood at 328. For the same molecule, the inhibition is -0.2% (inactive) in test [1], -26.8% (inactive) in test [3], -4.88% (inactive) in test [7] and 2.83% (inactive) in test [8]. Moreover, in test [2], the inhibition of aggregation is -28% (inactive). In addition, the nuclei count in test [2] was 110%; in test [3], 111%. In addition, the fluorescence slope in test [4] was -0.444 (inactive). The NADPH fluorescence slope in test [5] is -1.6e-05 (inactive). Besides, the slope in test [6] was 0.0064 (inactive).

Consider `CC1=Nn2c(nnc2-c2ccc(F)cc2)SC1`, for which, in test [1], the cell count was determined as 340. The inhibition in test [1] is -2.4% (inactive); in test [3], -66% (inactive); in test [7], -12.4% (inactive); in test [8] it was -3.16% (inactive). The inhibition of aggregation in test [2] was 4% (inactive). Moreover, the results for the nuclei count in test [2] and in test [3] were 107% and 95.6%, respectively. Moreover, the fluorescence slope in test [4] is -0.33 (inactive). The NADPH fluorescence slope in test [5] is -4.3e-05 (inactive). Besides, the slope in test [6] was 0.00575 (inactive).

As for `COc1ccc(-c2c(C(F)(F)F)oc3c(CN4CCN(C)CC4)c(O)ccc3c2=O)cc1`, the cell count in test [1] was 555. Also, the inhibition in test [1] was 7.7% (inactive); in test [3], 0.6% (inactive); in test [7] it was -6.41% (inactive); in test [8], 8.59% (inactive). Also, the inhibition of aggregation in test [2] was -14% (inactive). For the same molecule, the figures for the nuclei count in test [2] and in test [3] were 91.6% and 112%, respectively. The fluorescence slope in test [4] was -0.421 (inactive). The NADPH fluorescence slope in test [5] is 2.5e-05 (inactive). In test [6], the slope was 0.00536 (inactive).

As to `CC(C)CCN1CC(C(=O)NCc2ccccc2)CC1=O` (centres undefined), the cell count in test [1] turned out to be 538. For the same molecule, the inhibition was 2.2% (inactive) in test [1], -57.7% (inactive) in test [3], 30.7% (inactive) in test [7] and 14.3% (inactive) in test [8]. Besides, the inhibition of aggregation in test [2] was 2.7% (inactive). The nuclei count in test [2] was 121%; in test [3], 108%. Besides, in test [4], the fluorescence slope is -0.288 (inactive). In addition, in test [5], the NADPH fluorescence slope was -1.6e-05 (inactive). Also, the slope in test [6] was 0.00611 (inactive).

Take `CCOc1ccccc1-c1nc(-c2ccc(C)nc2OC)no1`: the cell count in test [1] worked out at 404. In addition, the inhibition is 4.8% (inactive) in test [1], 1.8% (inactive) in test [3], -91.4% (inactive) in test [7] and -227% (inactive) in test [8]. For the same molecule, in test [2], the inhibition of aggregation is -2% (inactive). The nuclei count in test [2] turned out to be 82.1%; in test [3] it was 96.3%. Further, the fluorescence slope in test [4] was -0.552 (inactive). For the same molecule, the NADPH fluorescence slope in test [5] is 1.8e-05 (inactive). Also, in test [6], the slope was 0.00778 (inactive).

`Cc1nc2ncnn2c(N2CCC(C(=O)NC3CCCC3)CC2)c1Cc1ccccc1`: the cell count in test [1] stood at 400. Further, the inhibition is 2.7% (inactive) in test [1], -87.8% (inactive) in test [3], 5.2% (inactive) in test [7] and 25.7% (inactive) in test [8]. For the same molecule, in test [2], the inhibition of aggregation was -20.2% (inactive). In addition, the nuclei count in test [2] is 116%; in test [3] it was 117%. The fluorescence slope in test [4] is -0.463 (inactive). For the same molecule, in test [5], the NADPH fluorescence slope was -0.000271 (inactive). In addition, in test [6], the slope is 0.00426 (inactive).

For the molecule `CC(C)(NC(=O)N1CCCC1)c1cccc(C(C)(C)NC(=O)N2CCCC2)c1`, in test [1], the cell count was 366. The inhibition in test [1] is -1.8% (inactive); in test [3], 21.6% (inactive); in test [7] it was 11.4% (inactive); in test [8], 30.1% (inactive). In addition, the inhibition of aggregation in test [2] was 34.8% (active). For the same molecule, the figures for the nuclei count in test [2] and in test [3] were 92.3% and 83.8%, respectively. In addition, the fluorescence slope in test [4] was -0.381 (inactive). Moreover, the NADPH fluorescence slope in test [5] is 3e-05 (inactive). Further, the slope in test [6] was 0.00445 (inactive).

Regarding `O=C(COc1ccccc1Cl)NCCCN1CCOCC1`, the cell count in test [1] amounted to 458. In addition, the inhibition is 5.4% (inactive) in test [1], -11.3% (inactive) in test [3], 10.2% (inactive) in test [7] and 18.2% (inactive) in test [8]. The inhibition of aggregation in test [2] is 0% (inactive). For the same molecule, the nuclei count was determined as 117% in test [2] and 126% in test [3]. Also, the fluorescence slope in test [4] was -0.509 (inactive). Moreover, in test [5], the NADPH fluorescence slope is -5.8e-05 (inactive). Also, the slope in test [6] was 0.00528 (inactive).

Turning to `CCOC(=O)N1CCC(N2C(=O)c3ccccc3C2Nc2cc(Cl)c(OC)cc2OC)CC1` (centres undefined), the cell count in test [1] amounted to 761. Moreover, the inhibition is -2.3% (inactive) in test [1], -35.7% (inactive) in test [3], -7.31% (inactive) in test [7] and 4.34% (inactive) in test [8]. Besides, the inhibition of aggregation in test [2] was -25.4% (inactive). The nuclei count in test [2] was 111%; in test [3], 114%. In addition, in test [4], the fluorescence slope is -0.596 (inactive). In addition, in test [5], the NADPH fluorescence slope is -3.8e-05 (inactive). Also, in test [6], the slope was 0.0052 (inactive).

For the molecule `CCOc1cc(CN2CCN(C(=O)c3ccco3)CC2)ccc1OC`, the cell count in test [1] stood at 403. The inhibition in test [1] was -3% (inactive); in test [3], 44.9% (inactive); in test [7] it was 11.7% (inactive); in test [8], 21.2% (inactive). In addition, in test [2], the inhibition of aggregation is 8.5% (inactive). The nuclei count worked out at 88.9% in test [2] and 104% in test [3]. Further, the fluorescence slope in test [4] is -0.33 (inactive). Moreover, the NADPH fluorescence slope in test [5] was -1.5e-05 (inactive). For the same molecule, the slope in test [6] was 0.00559 (inactive).

`CCOC(=O)C(NC(=O)OC(C)C)(Nc1nccs1)C(F)(F)F` (centres undefined): the cell count in test [1] was found to be 636. Besides, the inhibition in test [1] is 10.6% (inactive); in test [3], 22.7% (inactive); in test [7], 8.51% (inactive); in test [8], 27.8% (inactive). In test [2], the inhibition of aggregation is -13.3% (inactive). For the same molecule, the nuclei count in test [2] is 98.7%; in test [3], 108%. For the same molecule, the fluorescence slope in test [4] was -0.608 (inactive). In test [5], the NADPH fluorescence slope was -5.2e-07 (inactive). Besides, the slope in test [6] is 0.00583 (inactive).

Take `O=C(CSc1nc2ccccc2s1)N1CCN(C(=O)c2ccco2)CC1`: the cell count in test [1] came out at 394. For the same molecule, the inhibition was 0.5% (inactive) in test [1], -45.3% (inactive) in test [3], 7.64% (inactive) in test [7] and 22.8% (inactive) in test [8]. Besides, in test [2], the inhibition of aggregation was 10% (inactive). In addition, the values for the nuclei count in test [2] and in test [3] were 104% and 102%, respectively. Also, in test [4], the fluorescence slope is -0.377 (inactive). Also, the NADPH fluorescence slope in test [5] is 9e-06 (inactive). For the same molecule, the slope in test [6] is 0.00381 (inactive).

For `CS(=O)(=O)NCCSCc1c(F)cccc1Cl`, the cell count in test [1] was found to be 270. For the same molecule, the inhibition was 5.5% (inactive) in test [1], -41.6% (inactive) in test [3], 2.63% (inactive) in test [7] and 0.999% (inactive) in test [8]. In addition, the inhibition of aggregation in test [2] was 0% (inactive). Further, the values for the nuclei count in test [2] and in test [3] were 106% and 96.6%, respectively. In addition, the fluorescence slope in test [4] is -0.527 (inactive). For the same molecule, the NADPH fluorescence slope in test [5] is -2.1e-05 (inactive). The slope in test [6] is 0.00448 (inactive).

In the case of `CC1CC(NC(=O)c2cnc3n(c2=O)CCS3)CC(C)(C)C1` (centres undefined), the cell count in test [1] was determined as 626. In addition, the inhibition was -2.3% (inactive) in test [1], -37.1% (inactive) in test [3], 16.9% (inactive) in test [7] and 38.3% (inactive) in test [8]. Further, the inhibition of aggregation in test [2] was -23.1% (inactive). Moreover, the values for the nuclei count in test [2] and in test [3] were 113% and 112%, respectively. Further, the fluorescence slope in test [4] was -0.56 (inactive). Besides, the NADPH fluorescence slope in test [5] is -4.4e-05 (inactive). Also, the slope in test [6] was 0.00953 (inactive).
